Test results as given in PubChem BioAssay (NCATS).
Inconclusive results are not listed. Active and inactive are the calls of the source. Calls come from the whole dose curve; as a rule, active = well fitted curve in the direction sought with a large enough effect; inconclusive = small, poorly fitted or top-dose-only effect, or another doubt; inactive = no such curve, though single readings can be large; an effect the other way counts as inactive or inconclusive.

Experiments:
[1] = biological target: Glutathione peroxidase 1 (Homo sapiens) (UniProt P07203); assay: Primary qHTS Assay for Inhibitors of Recombinant Selenoprotein Glutathione Peroxidase 1 (GPX1) (AID 1845191); note: nearly all actives have a fitted effect of over 65% in size
How it was run: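 GR-coupled assay: compounds preincubated 30 min at room temperature with GPX1, then reaction started with CHP; final 10 nM GPX1, 1 mM GSH, 0.5 mM CHP, 0.5 mM NADPH, 100 nM GR, 0.01% BSA, pH 7.5 Tris buffer. NADPH fluorescence (340/450 nm) read at 0 and 15 min.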

[2] = biological target: Phospholipid hydroperoxide glutathione peroxidase GPX4 (Homo sapiens) (UniProt P36969); assay: Primary qHTS Assay for Inhibitors of Recombinant Selenoprotein Glutathione Peroxidase 4 (GPX4) (AID 1845192); note: nearly all actives have a fitted effect of over 65% in size; note: potency is the fitted concentration of half-maximal effect
How it was run: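 GR-coupled assay: recombinant GPX4 preincubated 30 min with compound at room temperature; final 200 nM GPX4, 1 mM GSH, 0.5 mM cumene hydroperoxide, 0.5 mM NADPH, 100 nM GR, 0.01% BSA, pH 7.5 Tris. NADPH fluorescence (340/450 nm) read at 0 and 15 min.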

[3] = biological target: Luciferin 4-monooxygenase (Photinus pyralis) (UniProt P08659); assay: Primary firefly luciferase (FLuc) qHTS assay for identification of artifact compounds. (AID 1845220); note: nearly all actives have a fitted effect of over 60% in size
How it was run: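 Enzymatic FLuc inhibition assay: compounds pre-exposed to luciferin/ATP (10 uM each) for 15 min, then purified P. pyralis enzyme at 10 nM added. Read-out: luminescence at 5 min.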

[4] = Primary fluorescence-based thiol-reactive (MSTI) qHTS assay for identification of artifact compounds. (AID 1845221); note: nearly all actives have a fitted effect of over 65% in size; note: potency is the fitted concentration of half-maximal effect
How it was run: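 A multi-concentration qHTS design tested compounds against 4 uM MSTI, pH 7.4 phosphate-buffered saline. Plates were protected from light for 1 h at room temperature before imaging fluorescence.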

[5] = test system: Nanoluciferase (engineered Oplophorus gracilirostris luciferase); assay: Primary Nanoluciferase (NLuc) qHTS assay for identification of artifact compounds. (AID 1845222); note: potency is the fitted concentration of half-maximal effect
How it was run: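 S16 cell supernatant NLuc, 1:55; cpds qHTS; 15 min RT dark; Nano-Glo substrate 1:100, 5 min; luminescence; Hill fit of % inhibition.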

[6] = Primary redox qHTS assay for identification of artifact compounds. (AID 1845223)
How it was run: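 Amplex Red (25 uM) and HRP (250 mU/mL) in HBSS, with compounds for 15 min, then 250 uM DTT for 30 min, room temperature, dark. Fluorescence 525/598 nm read; normalized to DMSO and 10 uM DA3003; Hill fit.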

Measured: Potency

Chain of Phospholipid hydroperoxide glutathione peroxidase GPX4 (Homo sapiens) (P36969 whole entry, looked up): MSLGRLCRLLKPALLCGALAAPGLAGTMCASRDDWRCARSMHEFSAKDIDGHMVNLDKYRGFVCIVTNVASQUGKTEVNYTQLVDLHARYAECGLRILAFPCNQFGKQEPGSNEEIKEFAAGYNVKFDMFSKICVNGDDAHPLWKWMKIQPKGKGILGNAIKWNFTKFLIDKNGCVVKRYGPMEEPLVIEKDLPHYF
Chain of Glutathione peroxidase 1 (Homo sapiens) (P07203 whole entry, looked up): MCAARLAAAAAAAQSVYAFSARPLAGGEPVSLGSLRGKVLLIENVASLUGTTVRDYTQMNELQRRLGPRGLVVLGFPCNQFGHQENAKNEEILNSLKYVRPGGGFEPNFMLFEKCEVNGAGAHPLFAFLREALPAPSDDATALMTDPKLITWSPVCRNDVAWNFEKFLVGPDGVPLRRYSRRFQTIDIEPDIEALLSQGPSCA

O=C(NCc1ccc(OC(F)(F)F)cc1)C1c2c(F)cccc2C(=O)N1CCc1ccccn1 (centres undefined)
inactive: [1] | [2] | [3] | [4] | [5] | [6]

Oc1ccc(-c2cnc3ccc(NCc4ccco4)nn23)cc1
inactive: [1] | [2] | [3] | [5] | [6]
active: [4] 5.97 µM

CC(C)CCNC(=O)[C@H](CC(C)C)NC(=O)[C@H]1O[C@@H]1C(=O)O
inactive: [1] | [2] | [3] | [4] | [5] | [6]

Cc1noc(C)c1-c1cc(O)cc(C(O)c2ccccc2)c1 (centres undefined)
inactive: [1] | [2] | [3] | [4] | [5] | [6]

CC(=O)OC(C)(C)/C=C/C(=O)[C@](C)(O)[C@H]1C(O)C[C@@]2(C)[C@@H]3CC=C4[C@@H](C=C(O[C@@H]5O[C@H](CO)[C@@H](O)[C@H](O)[C@H]5O)C(=O)C4(C)C)[C@]3(C)C(=O)C[C@]12C (some centres undefined)
inactive: [1] | [2] | [3] | [4] | [5] | [6]

CCOC(=O)N1CCC(N2CCC[C@@H](NC(=O)c3ccccc3C)C2)CC1
inactive: [1] | [2] | [3] | [4] | [5] | [6]

CC(=O)c1ccc2c(c1)[C@H](NC(=O)c1ccc(F)c(Cl)c1)[C@H](O)C(C)(C)O2
inactive: [1] | [2] | [3] | [4] | [5] | [6]

C/C(=C\CO[C@@H]1O[C@H](CO[C@H]2OC[C@](O)(CO)[C@H]2O)[C@@H](O)[C@H](O)[C@H]1O)C(C)(C)O
inactive: [1] | [2] | [3] | [4] | [5] | [6]

C[C@@H](Nc1ncnc2[nH]c(-c3ccc(O)cc3)cc12)c1ccccc1
active: [4] 1.34 µM
inactive: [1] | [2] | [3] | [5] | [6]

N#Cc1ccc(COc2ccc(-c3cccc4nc(NC(=O)C5CC5)nn34)cc2)cn1
inactive: [1] | [2] | [3] | [4] | [5] | [6]

C=C(C)[C@@H]1CC[C@]2(C(=O)O)CC[C@]3(C(=O)O)[C@H](CCC4[C@@]5(C)CCC(=O)C(C)(C)C5CC[C@]43C)C12 (some centres undefined)
inactive: [1] | [2] | [3] | [4] | [5] | [6]

COc1ccccc1N1CCN(c2ncnc3n[nH]c(Br)c23)CC1
inactive: [1] | [2] | [3] | [4] | [5] | [6]

COC(=O)C1=CO[C@@H](O[C@@H]2O[C@H](CO)[C@@H](O)[C@H](O)[C@H]2O)[C@H]2[C@@H]1C=C[C@]21C=C([C@H](C)OC(=O)/C=C/c2ccc(O)cc2)C(=O)O1
inactive: [1] | [2] | [3] | [4] | [5] | [6]

Fc1ccc(-c2nc(-c3ccccc3F)[nH]c2-c2ccncc2)cc1
inactive: [1] | [2] | [3] | [4] | [5] | [6]

CCN1CCC[C@@H]1CNC(=O)c1ccc2c(c1)NC(=O)c1cccc(C)c1S2
inactive: [1] | [2] | [3] | [4] | [5] | [6]

Cn1ncc2cc(-c3cnc(N)c(Cl)c3N3CCC4(CCNC4=O)CC3)ccc21
inactive: [1] | [2] | [3] | [4] | [5] | [6]

O=C(NCCCCCCCCNC(=O)C(Cl)Cl)C(Cl)Cl
inactive: [1] | [2] | [3] | [4] | [5] | [6]

C[C@@H]1C[C@H]2O[C@@]3(O[C@@H]2C(C)(C)O)C(O)[C@@]2(C)C4CCC5C(C)(C)[C@@H](O[C@H]6OC[C@H](O)[C@@H](O)[C@@H]6O)CC[C@@]56C[C@@]46CC[C@]2(C)C13 (some centres undefined)
inactive: [1] | [2] | [3] | [4] | [5] | [6]

COc1cccc(OCCCN)c1-c1cc(Nc2cnc(C#N)cn2)n[nH]1
inactive: [1] | [2] | [3] | [4] | [5] | [6]

Fc1ccc(-n2cc(CCCCN3CCC4(CC3)OCc3ccccc34)c3ccccc32)cc1
inactive: [1] | [2] | [3] | [4] | [5] | [6]

Cc1noc(-c2ccc(-c3ccc(CC(=O)O)cc3)cc2)c1NC(=O)O[C@H](C)c1ccccc1Cl
inactive: [1] | [2] | [3] | [4] | [6]
active: [5] 9.53 µM

O=C([C@@H]1CCCN(c2ccc3[nH]c(C4(n5cc(Cl)cn5)CC4)nc3n2)C1)N1CCCC1
inactive: [1] | [3] | [4] | [5] | [6]
active: [2] 25.5 µM

Cc1cc2ncc(C(=O)NCC(C)(C)NCC(=O)N3CCC[C@H]3C#N)cn2n1
inactive: [1] | [2] | [3] | [4] | [5] | [6]

CCC(=C(c1ccc(OCCN2CCCC2)cc1)c1ccc(OCCN2CCCC2)cc1)c1ccccc1
inactive: [1] | [2] | [3] | [4] | [5] | [6]
